Data: PubChem BioAssay
Active and inactive are the calls of the source. Unless noted, how the calls were made is not given here.

How the values were obtained:
[1] = HepG2 liver cancer cell viability effects, profiling panel, resazurin fluorescence, 24 h, PK04 Diversity Set (AID 1172); conditions: higher = more signal
[2] = basal S. cerevisiae growth modulation, no modifier, primary screen, OD600, strain BY4716, 24 h, basal condition (AID 1173); conditions: OD600, 24 h, higher = more signal, called active from +8 up or from −8 down
[3] = MM1S myeloma cell viability, profiling panel, resazurin fluorescence, basal, 24 h, PK04 Diversity Set (AID 1174); conditions: higher = more signal, called active from +8 up or from −8 down;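 further: MM1S multiple myeloma cell line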
[4] = molecular target: Dihydroorotate dehydrogenase (quinone), mitochondrial (Plasmodium falciparum (isolate 3D7)) (UniProt Q08210); assay: PfDHODH enzyme inhibitors, primary screen, biochemical, C-terminal His tag, absorbance 600 nm (AID 1175); conditions: DCIP absorbance 600 nm, higher = more signal, called active from +8 up or from −8 down;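 further: recombinant parasite enzyme with a five histidine tag at its C terminus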
[5] = P. aeruginosa biofilm formation inhibitors, primary screen, strain PAO1, LB-PBS medium, absorbance 600 nm (AID 1176); conditions: P. aeruginosa PAO1 growth/biofilm, A600, 12 h; higher = more signal
[6] = S. cerevisiae RM11-1a growth modifiers, primary screen, strain RM11-1a, OD600, basal, 24 h (AID 1177); conditions: OD600, 24 h, higher = more signal, called active from +8 up or from −8 down;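 further: cultures grown under basal conditions with no added stressor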
[7] = E. coli acrAB mutant growth effects, primary screen, E. coli filamentation inducers, strain DRC39, OD650, 24 h (AID 1178); conditions: higher = more signal, called active from +8 up or from −8 down;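 further: growth measured as culture turbidity by optical density at 650 nm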
[8] = E. coli acrAB mutant growth effects, primary screen, E. coli filamentation inducers, strain DRC39, OD650, 48 h (AID 1179);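 further: screen aims at cell division blockers that make cells filament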; conditions: E. coli DRC39 delta-acrAB growth, higher = more signal, called active from +8 up or from −8 down
[9] = RPMI8226 myeloma cell viability, profiling panel, resazurin fluorescence, basal, 24 h, PK04 Diversity Set (AID 1180); conditions: higher = more signal;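 further: RPMI8826 multiple myeloma cell line at 5000 cells per well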
[10] = molecular target: E3 ubiquitin-protein ligase XIAP (Homo sapiens) (UniProt P98170); assay: XIAP binders, primary screen, biophysical, small-molecule microarray, fluorescence 635 nm (AID 1181); conditions: small-molecule microarray binding, higher = more signal;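 further: score merges 667 nm emission and signal to noise over triplicate slides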
[11] = system: XIP peptide (Xip251-270) binding; assay: small-molecule binders of XIP peptide, primary screen, biochemical, small-molecule microarray, fluorescence 635/667 nm, 0.1 µg/mL protein (AID 1182); conditions: fluorescent protein binding, 635 nm, higher = more signal, called active from +8 up or from −8 down
[12] = system: XIP peptide (Xip251-270); assay: small-molecule binders of XIP peptide, primary screen, biochemical, small-molecule microarray, fluorescence 635/667 nm, 0.5 µg/mL protein (AID 1183); conditions: small-molecule microarray binding, fluorescence 635 nm; higher = more signal
[13] = Plasmodium falciparum growth inhibition, primary screen, strain 3D7, DAPI fluorescence, 100 nL (AID 1184);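 further: parasites grown inside human red blood cells in medium with human serum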; conditions: P. falciparum 3D7 growth, 3 d, higher = more signal
[14] = molecular target: Homeobox protein Hox-A13 (Mus musculus) (UniProt Q62424); assay: inhibitors of HoxA13-DNA binding, primary screen, biochemical, fluorescence polarization, labeled oligonucleotide (AID 1185); conditions: 15 min, higher = more signal, called active from +8 up or from −8 down
[15] = inhibitors of hydroxyurea-induced Chk1 phosphorylation, primary screen, imaging, HeLa, phospho-Chk1 antibody, percent positive cells (AID 1186); conditions: hydroxyurea-induced phospho-Chk1 immunofluorescence imaging, higher = more signal
[16] = inhibitors of hydroxyurea-induced Chk1 phosphorylation, primary screen, imaging, HeLa, phospho-Chk1 nuclear intensity (AID 1187); conditions: hydroxyurea-induced phospho-Chk1 immunofluorescence imaging, higher = more signal

Chain of E3 ubiquitin-protein ligase XIAP (Homo sapiens) (P98170 whole entry, looked up): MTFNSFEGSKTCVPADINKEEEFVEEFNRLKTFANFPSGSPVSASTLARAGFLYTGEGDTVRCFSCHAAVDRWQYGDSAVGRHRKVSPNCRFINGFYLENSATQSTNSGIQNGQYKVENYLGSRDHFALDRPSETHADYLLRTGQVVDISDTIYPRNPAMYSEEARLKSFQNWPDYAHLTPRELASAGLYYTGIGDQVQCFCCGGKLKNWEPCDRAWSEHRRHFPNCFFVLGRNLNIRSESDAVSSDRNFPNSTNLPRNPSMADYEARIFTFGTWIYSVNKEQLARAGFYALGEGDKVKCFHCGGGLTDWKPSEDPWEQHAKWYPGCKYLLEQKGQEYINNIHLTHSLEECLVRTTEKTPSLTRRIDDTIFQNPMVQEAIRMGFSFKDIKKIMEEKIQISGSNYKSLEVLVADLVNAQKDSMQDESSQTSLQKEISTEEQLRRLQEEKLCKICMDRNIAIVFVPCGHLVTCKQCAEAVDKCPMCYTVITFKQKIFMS
Chain of Dihydroorotate dehydrogenase (quinone), mitochondrial (Plasmodium falciparum (isolate 3D7)) (Q08210 whole entry, looked up): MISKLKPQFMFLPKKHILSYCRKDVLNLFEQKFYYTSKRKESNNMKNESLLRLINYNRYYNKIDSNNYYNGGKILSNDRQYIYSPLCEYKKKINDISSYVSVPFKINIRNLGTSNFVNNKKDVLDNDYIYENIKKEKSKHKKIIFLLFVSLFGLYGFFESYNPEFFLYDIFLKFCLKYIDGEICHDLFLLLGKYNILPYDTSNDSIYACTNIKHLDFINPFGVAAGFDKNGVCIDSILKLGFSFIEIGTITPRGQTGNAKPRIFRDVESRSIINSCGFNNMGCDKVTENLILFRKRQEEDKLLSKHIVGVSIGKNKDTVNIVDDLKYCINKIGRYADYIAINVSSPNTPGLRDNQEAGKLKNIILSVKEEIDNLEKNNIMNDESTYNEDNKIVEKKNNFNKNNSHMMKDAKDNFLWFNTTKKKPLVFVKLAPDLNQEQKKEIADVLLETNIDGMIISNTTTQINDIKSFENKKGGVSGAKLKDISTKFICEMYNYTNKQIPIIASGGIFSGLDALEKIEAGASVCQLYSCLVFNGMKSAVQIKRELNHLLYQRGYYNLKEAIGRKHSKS
Chain of Homeobox protein Hox-A13 (Mus musculus) (Q62424 whole entry, looked up): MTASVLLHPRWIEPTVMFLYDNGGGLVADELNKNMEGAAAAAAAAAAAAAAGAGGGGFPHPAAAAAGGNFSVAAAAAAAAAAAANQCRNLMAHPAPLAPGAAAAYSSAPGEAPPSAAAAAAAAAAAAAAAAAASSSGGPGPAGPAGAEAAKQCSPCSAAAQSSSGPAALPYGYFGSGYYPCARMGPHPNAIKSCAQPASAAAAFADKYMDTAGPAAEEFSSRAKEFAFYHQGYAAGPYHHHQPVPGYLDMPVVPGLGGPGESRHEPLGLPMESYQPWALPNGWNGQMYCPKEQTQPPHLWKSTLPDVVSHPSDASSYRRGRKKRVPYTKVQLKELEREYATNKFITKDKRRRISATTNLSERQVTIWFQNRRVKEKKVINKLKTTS

Row | Structure (SMILES) | z-score [1] | z-score [2] | z-score [3] | composite z-score [4] | z-score [5] | z-score [6] | z-score [7] | z-score [8] | z-score [9] | composite z-score [10] | composite z-score [11] | composite z-score [12] | z-score [13] | z-score [14] | z-score [15] | z-score [16]
1 | CCOC(=CC(=O)OC)CC(O)c1cccc(Cl)c1 (stereo unspecified) | 0.217 | -8.62 (active) | -0.0412 (inactive) | -1.92 (inactive) | 0.16 (inactive) | -2.91 (inactive) | 0.121 (inactive) | 1.08 (inactive) | 0.404 | -0.0091 | 2.68 (inactive) | 0.893 | -0.368 | -3.53 (inactive) | -0.119 (inactive) | 0.219 (inactive)
2 | CC(C)(C)OC(=O)CC[C@]1(C(=O)NCCN2CCOCC2)N=C(c2ccc(OCCCO)cc2)O[C@H]1c1ccccc1N=[N+]=[N-] | -0.0231 | -0.893 (inactive) | -1.28 (inactive) | 0.255 (inactive) | 0.494 (inactive) | -0.279 (inactive) | 0.23 (inactive) | -0.635 (inactive) | -0.565 | -0.16 | 0.716 (inactive) | 0.864 | -1.73 | -4.1 (inactive) | 0.0695 (inactive) | 0.234 (inactive)
3 | O=C1NCC(=O)N2[C@@H]1C[C@@H](C(=O)O)[C@H]2c1ccc(O)cc1 | 0.153 | -0.231 (inactive) | 0.393 (inactive) | -0.273 (inactive) | 0.463 (inactive) | 0.414 (inactive) | -0.42 (inactive) | -0.0242 (inactive) | 0.205 | 0.0374 | 1.26 (inactive) | 0.665 | 0.489 | -1.91 (inactive) | 0.0155 (inactive) | 0.0565 (inactive)
4 | CC(C)N1CC=CC23O[C@@H]4C=CCOC(=O)[C@@H]4[C@H]2C(=O)N(C(C)CO)[C@@H]3C1=O (stereo partly specified) | 0.629 | 0.433 (inactive) | 0.273 (inactive) | -0.218 (inactive) | 0.578 (inactive) | -0.603 (inactive) | 0.17 (inactive) | -0.155 (inactive) | 0.0803 | 0.226 | -0.409 (inactive) | 0.291 | 0.383 | -3.67 (inactive) | 0.113 (inactive) | -0.0881 (inactive)
5 | O=C(CCCCCCC(=O)Nc1ccccc1)N/N=C/c1ccccc1 | 0.327 | 0.141 (inactive) | 0.532 (inactive) | -0.543 (inactive) | 0.437 (inactive) | 0.678 (inactive) | 0.83 (inactive) | 0.159 (inactive) | 0.718 | 0.248 | -0.531 (inactive) | -0.57 | 1.01 | 0.458 (inactive) | -0.156 (inactive) | -0.425 (inactive)
6 | O=C1NC(=O)C2C1C=CC(C(O)c1ccc(Br)cc1)N2Nc1ccccn1 (stereo unspecified) | -0.917 | 0.154 (inactive) | -0.817 (inactive) | -0.347 (inactive) | 1.45 (inactive) | -1.44 (inactive) | 0.421 (inactive) | 0.956 (inactive) | -0.913 | 0.367 | 0.623 (inactive) | 0.883 | 0.284 | -0.555 (inactive) | 0.48 (inactive) | 0.784 (inactive)
7 | COCCOC(=O)N1C(=O)[C@@]2(c3cc(C#CC4=CCCCC4)ccc31)[C@H](C(=O)N1CCN(c3ncccn3)CC1)[C@H]1C(=O)O[C@H](c3ccccc3)[C@H](c3ccccc3)N1[C@@H]2c1ccc(O)cc1 | -0.173 | 1.14 (inactive) | -1.81 (inactive) | 0.332 (inactive) | 1.16 (inactive) | 1.69 (inactive) | -0.766 (inactive) | -0.0604 (inactive) | -0.765 | 0.0589 | 0.481 (inactive) | 0.685 | -1.29 | 0.446 (inactive) | 0.247 (inactive) | 0.0658 (inactive)
8 | CCOc1cc(C(O)C2C=CC3C(=O)N(C)C(=O)C3N2N2CCCCC2)ccc1O (stereo unspecified) | -1.1 | 1.62 (inactive) | -0.791 (inactive) | 0.66 (inactive) | 0.614 (inactive) | 2.07 (inactive) | -0.637 (inactive) | -0.8 (inactive) | -0.698 | 0.179 | 0.169 (inactive) | 0.333 | -0.144 | -5.25 (inactive) | -0.595 (inactive) | -0.839 (inactive)
9 | CCOC(=O)C1=CC[C@@H](c2ccc([N+](=O)[O-])cc2)N(S(=O)(=O)c2ccc(C)cc2)[C@H]1c1ccccc1 | 0.468 | 2.52 (inactive) | 0.541 (inactive) | 0.914 (inactive) | 0.229 (inactive) | 0.901 (inactive) | -0.72 (inactive) | -0.445 (inactive) | 0.546 | -0.124 | 0.353 (inactive) | 0.552 | -1.41 | 2.35 (inactive) | -0.137 (inactive) | -0.3 (inactive)
10 | CCOC(=O)C[C@H]1[C@H](OC(=O)c2ccccc2-c2ccccc2)[C@@H](NC(=O)CC(C)C)c2cc(OCCCO)ccc2N1C(=O)c1ccc2ccccc2n1 | -0.208 | 0.706 (inactive) | 0.0612 (inactive) | -0.112 (inactive) | -0.483 (inactive) | -0.078 (inactive) | -0.418 (inactive) | -0.0818 (inactive) | -0.0139 | 0.0993 | 2.34 (inactive) | 0.0366 | 1.65 | -3.94 (inactive) | 0.222 (inactive) | -0.537 (inactive)
11 | Cc1ccc(S[C@]2(C(=O)NCC(C)C)CC(=O)N(Cc3ccccc3Cl)[C@@H]2c2ccc(CO)cc2I)cc1 | 0.0825 | -1.61 (inactive) | -1.68 (inactive) | -0.0436 (inactive) | 0.82 (inactive) | -1.33 (inactive) | -0.0158 (inactive) | 0.0686 (inactive) | -2.44 | -0.152 | 2.28 (inactive) | 0.157 | -0.548 | -2.97 (inactive) | -0.346 (inactive) | -0.237 (inactive)
12 | C=C(/C=C/CNS(=O)(=O)c1ccc(C)cc1)[C@H](O)[C@H]1CCCN1S(=O)(=O)c1ccccc1[N+](=O)[O-] | -0.0339 | 0.587 (inactive) | 0.113 (inactive) | 0.858 (inactive) | -0.447 (inactive) | 1.41 (inactive) | 1.45 (inactive) | 0.579 (inactive) | 0.0925 | -0.0582 | -0.121 (inactive) | 0.729 | -2.04 | -5.58 (inactive) | -0.0778 (inactive) | 0.181 (inactive)
13 | CC(C)OC(=O)CC(=O)CC(O)c1cccc(C#N)c1 (stereo unspecified) | 0.532 | -0.167 (inactive) | 0.343 (inactive) | -1.29 (inactive) | 0.533 (inactive) | -0.828 (inactive) | 0.283 (inactive) | 1.93 (inactive) | -0.0069 | -0.267 | 0.768 (inactive) | 0.778 | 0.612 | -0.542 (inactive) | -0.467 (inactive) | -0.295 (inactive)
14 | CCOC(=O)[C@H]1C/C=C/C[C@H](C(=O)OCC)C(=O)O[C@H]2[C@@H](OC)O[C@H](CO)[C@@H](OC(=O)Nc3ccc(OC)cc3)[C@@H]2OC1=O | -1.45 | -0.0211 (inactive) | -2.07 (inactive) | 0.214 (inactive) | 0.979 (inactive) | 0.864 (inactive) | 0.391 (inactive) | 1.25 (inactive) | -1.08 | 0.191 | 0.568 (inactive) | 0.601 | -1.71 | -0.589 (inactive) | 0.178 (inactive) | 0.395 (inactive)
15 | C=C[C@@H](C)[C@H](OC(=O)Nc1ccc(SC)cc1)c1ccc(OCCO)cc1 | 0.571 | -3.42 (inactive) | -0.0261 (inactive) | -1.16 (inactive) | 0.638 (inactive) | 0.0728 (inactive) | -0.217 (inactive) | 0.511 (inactive) | 0.152 | -0.111 | 0.263 (inactive) | -0.0795 | -0.005 | -4.89 (inactive) | -0.405 (inactive) | 0.433 (inactive)
16 | C=CCN1C(=O)[C@@]2(CCC(=O)OC(C)(C)C)N=C(c3ccc(OCCCO)cc3)O[C@H]2c2ccccc21 | -0.648 | -1.23 (inactive) | -3.26 (inactive) | 0.407 (inactive) | 1.77 (inactive) | -0.169 (inactive) | 0.636 (inactive) | -0.242 (inactive) | -4.47 | 0.21 | 0.841 (inactive) | 0.473 | -1.95 | -0.861 (inactive) | -0.239 (inactive) | -0.351 (inactive)
